Screening data deposited in PubChem BioAssay by several laboratories.
Rows were chosen to be rich in hits. Some 4.7% of all compounds tested hit in one or more screens of this group.
EBI2 block: EBI2 receptor antagonists, beta-arrestin recruitment, primary screen, cell-based, luminescence, 7a,25-OHC stimulation, uHTS. G-protein coupled receptor 183 (Homo sapiens), P32249. 7a,25-OHC stimulated. inhibition, % at 5 µM. 0.81% of 360,000 active. AID 651636, 2012; in the data active = inhibition above about 38%;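 note: enzyme fragment complementation signal reports receptor beta-arrestin coupling in cells; 0% = agonist plus DMSO wells and 100% = wells without agonist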
Target sequence (P32249 whole entry, looked up, the tested form may be a part): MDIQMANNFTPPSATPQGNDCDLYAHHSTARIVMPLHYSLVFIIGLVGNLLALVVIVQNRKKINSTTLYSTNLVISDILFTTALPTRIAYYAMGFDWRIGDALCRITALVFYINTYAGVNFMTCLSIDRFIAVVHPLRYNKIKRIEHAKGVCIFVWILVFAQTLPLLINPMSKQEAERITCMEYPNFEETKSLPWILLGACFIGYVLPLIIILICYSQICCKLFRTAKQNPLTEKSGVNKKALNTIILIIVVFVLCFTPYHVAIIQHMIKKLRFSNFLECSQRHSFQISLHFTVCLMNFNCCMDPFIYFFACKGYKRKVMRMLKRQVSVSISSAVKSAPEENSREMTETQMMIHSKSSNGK
PfHsp90 yeast 2: growth inhibition of PfHsp90-expressing yeast, primary screen, antimalarial PfHsp90 inhibitor project, S. cerevisiae, BacTiter-Glo luminescence, single point, set 2; inhibition, % at 9.4 µM; AID 504621, 2011; 0.32% of 310,000 active; BacTiter-Glo ATP, 48 h; yeast lacking PDR1 and PDR3 efflux regulators;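 active = every replicate shows inhibition above about 80%, whatever the replicate mean, limit read from the data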;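 note: 0% = DMSO neutral controls and 100% = 20 µM radicicol positive controls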
tim10-1 inh: growth inhibitors of tim10-1 mutant yeast, primary screen, luminescence, uHTS; inhibition, % at 20 µM; AID 463190, 2010; 2.2% of 330,000 active; S. cerevisiae tim10-1 ts strain growth, BacTiter-Glo, 24 h;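 active = inhibition of at least 40%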;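 note: mutant grown at 25 °C; 0% = DMSO wells with yeast and 100% = wells holding no yeast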
SKKanGAS inh: S. pyogenes SKKanGAS growth inhibitors in kanamycin, primary screen, streptokinase expression inhibitor project, SKKanGAS strain, BacTiter-Glo luminescence | 6 h | inhibition, % at 7.5 µM | 1.3% of 300,000 active;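 active = mean replicate score, as percent of positive control median, at least 50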;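 note: strain carries kanamycin resistance gene driven by streptokinase promoter and grows in 40 µg/ml kanamycin; loss of luminescence reflects streptokinase promoter inhibition or plain growth inhibition; 0% = median of DMSO wells and 100% = positive control at its reference dose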
tim23-1 inh: growth inhibitors of tim23-1 mutant yeast, primary screen, luminescence, uHTS. S. cerevisiae tim23-1 growth, BacTiter-Glo luminescence, 24 h. inhibition, % at 20 µM. 1.3% of 330,000 active. AID 463212, 2010;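 active = growth inhibition of the mutant yeast at or above 50%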;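 note: temperature-sensitive mutant grown at 25 °C; plate controls were DMSO-treated mutant yeast for no effect and medium wells lacking yeast for full effect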
TIM10 inh: growth inhibitors of isogenic TIM10 control yeast, primary screen, counter-screen for tim10-1 yeast inhibitor project, luminescence, uHTS; S. cerevisiae TIM10 strain growth, BacTiter-Glo luminescence, 24 h; inhibition, % at 10 µM; 1.4% of 330,000 active;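 active = inhibition of 40% or more at the single tested concentration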;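 note: wild-type TIM10 isogenic control strain grown at permissive 25 °C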
TIM10 conf: growth inhibitors of wild-type TIM10 yeast, confirmation, counter-screen for tim10-1 synthetic lethality project, single concentration, luminescence, S. cerevisiae; shares compounds with TIM10 inh; S. cerevisiae tim10 strain growth, BacTiter-Glo luminescence, 24 h; inhibition, % at 10 µM; 63% of 4,600 active; AID 463215, 2010;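 active = inhibition of yeast growth at or above a set limit in either of two replicates at 10 µM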;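 note: this counterscreen used the strain with wild-type TIM10; 0% = yeast with DMSO and 100% = medium wells lacking yeast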
tim23-1 conf: tim23-1 mutant yeast growth inhibitors, confirmation, luminescence, single concentration. S. cerevisiae tim23-1 growth, BacTiter-Glo luminescence, 24 h. inhibition, % at 20 µM. shares compounds with tim23-1 inh. AID 463218, 2010. 83% of 4,400 active;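 active = inhibition above about 39% in either of two replicate wells at 20 µM, limit read from the data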;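 note: temperature-sensitive tim23-1 mutant grown at 25 °C; 0% = DMSO wells with yeast and 100% = medium wells without yeast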
* = called active by the depositor; x = no result given; + = active, no number.

SMILES	EBI2 block	PfHsp90 yeast 2	tim10-1 inh	SKKanGAS inh	tim23-1 inh	TIM10 inh	TIM10 conf	tim23-1 conf
CC1=NN(c2ccccc2)C(=O)C1C(=O)C(=O)Nc1ccc(F)cc1 (configuration not stated)	-3	-2	5	3	4	2	x	x
Cc1cc(N2C(=O)CCC2=O)ccc1NC(=O)c1cccs1	-12	-4	4	3	5	0	x	x
Cc1ccc2nc(-c3ccccc3N)[nH]c2c1	0	22	28	5	67*	44*	14	31
CCCCC[C@@H]1[C@H]2[C@H]3C(=O)N(c4ccccc4)C(=O)[C@H]3CC(=O)[C@H]2[C@H](c2ccccc2)N1S(=O)(=O)c1ccc(C)cc1	-5	x	x	x	x	x	x	x
O=C(CNC(=O)c1ccccc1)NCc1ccc(Cl)cc1	-8	24	-29	0	-16	-28	x	x
Cc1ccccc1C(=O)N/N=C/c1ccc([N+](=O)[O-])s1	6	0	33	11	76*	52*	47*	66*
CCN(CC)S(=O)(=O)c1cc(NC(=O)c2ccc(-n3cncn3)c([N+](=O)[O-])c2)ccc1C	6	-7	25	26	18	17	x	x
COc1ccc2c(c1)[C@H]1[C@H](CO2)[C@H](c2ccccc2)[C@]2(C)C(=O)Nc3ccc(C)cc3C(=O)N12	7	+	21	x	51*	12	x	43*
CS(=O)(=O)N1CCN(c2ccccc2NC(=O)c2ccc(-c3ccc(Cl)cc3Cl)o2)CC1	27	-13	15	9	-3	15	x	x
CCN(CC)c1ccc(/C=N/NC(=O)c2c(Cl)cnn2C)c(O)c1	-6	20	36	11	67*	58*	13	62*
COc1ccccc1C1CCCN1Cc1nc(-c2ccc(C)s2)oc1C (configuration not stated)	6	-48	28	8	20	14	x	x
CCC(C)C(NC(=O)C(Cc1ccc(O)cc1)NC(=O)OCc1ccccc1)C(=O)OC (configuration not stated)	-9	x	x	x	x	x	x	x
CC(C)CNC(=O)Cn1nc(C(F)(F)F)c2c1CCCC2	2	7	10	-1	14	3	x	x
Oc1ccc(Cl)cc1-c1cc(-c2ccco2)[nH]n1	28	-36	38	9	72*	49*	38*	15
O=[N+]([O-])/C=C1/CCCCCN1	-9	28	-1	4	-5	-16	x	x
O=C1c2sc3nc4ccccc4n3c2C(=O)N1c1ccccc1Cl	9	13	-101	13	56*	60*	59*	-19
CC(/C=C1\SC(=S)N(NS(=O)(=O)c2ccc(C)cc2)C1=O)=C\c1ccccc1	3	-46	28	78*	29	48*	25	x
N#Cc1nc(NCC(F)F)nc(Nc2cc(F)cc(F)c2)n1	3	2	39	x	69*	42*	50*	65*
CCOc1ccc(C2=NNC(c3cccs3)=Nc3ccc(OC)cc32)cc1	4	-8	30	12	64*	55*	43*	70*
Cn1c(CN2CCN(c3ccc(Cl)cc3)CC2)nc2ccccc21	2	x	33	-11	39	31	x	x
Oc1ccccc1Cn1c(-c2ccccc2O)nc2ccccc21	10	-11	35	15	3	52*	22	x
O=C(CCN1CCOCC1)N/N=C/c1cc(Br)cc(Br)c1O	8	-48	37	57*	63*	58*	50*	62*
CC(=O)Nc1cccc(-c2cc(-c3c(Cl)cccc3Cl)no2)c1	1	-60	35	40	61*	44*	28	41*
O=C1C=C(c2cc3ccccc3s2)C[C@@H](c2ccc(Cl)cc2)C1	41	17	0	x	23	-1	x	x
CCOC(=O)c1nnc(-c2ccc(C)cc2)nc1Oc1ccccc1Cl	22	x	30	9	43	17	x	x
SMILES	EBI2 block	PfHsp90 yeast 2	tim10-1 inh	SKKanGAS inh	tim23-1 inh	TIM10 inh	TIM10 conf	tim23-1 conf
O=C(NC12CC3CC(CC(C3)C1)C2)c1ccccc1	-9	7	26	6	7	8	x	x
Cn1ncc2c(O/N=C(\N)c3ccc(C(C)(C)C)cc3)ncnc21	2	-34	27	0	55*	79*	84*	24
COc1ccc(CN2C[C@]3(CO)O[C@@H](CO)C[C@@H]3S2(=O)=O)cc1	-4	28	14	x	33	-10	x	x
CCOc1cc(C(=O)N2CCC(CC3CC(c4ccc(Cl)cc4)=NO3)(C(=O)NCC3CCCCC3)CC2)cc(OCC)c1OCC (configuration not stated)	-5	11	10	22	12	6	x	x
CCOC(=O)c1c(N)c2cc([N+](=O)[O-])ccc2n1C	-7	-3	-5	8	-2	-8	x	x
C[C@]12C(=O)N(c3ccccc3)C(=O)N1[C@H]1c3ccccc3OC[C@@H]1[C@H]2c1ccccc1	10	-45	28	x	46	42*	47*	x
O=C(NC12CC3CC(CC(C3)C1)C2)N1CCN(S(=O)(=O)c2ccc(Cl)cc2)CC1	4	x	8	6	11	43*	4	x
Cc1ccc(/C=N/NC(=O)c2c(-c3ccccc3)noc2C)c(O)c1	5	x	36	2	57*	43*	25	42*
CCc1nnc(NC(=O)C2c3ccccc3Oc3ccccc32)s1	-6	-16	20	0	28	19	x	x
O=C(c1cc2cc(Cl)ccc2[nH]1)N1CCCCC1	27	-5	15	2	20	3	x	x
Cc1cc(=O)c2cc(Br)ccc2[nH]1	-2	x	-3	-2	-2	-1	x	x
CC(C)c1ccc(NC(=O)Cc2cn(C)c3ccccc23)cc1	9	-14	26	-9	33	47*	32*	x
FC(F)C(F)(F)Oc1cccc(Nc2nccn3c(-c4cccc5ccccc45)cnc23)c1	22	x	x	x	x	x	x	x
O=C(CSc1ccc(-c2ccccc2)nn1)Nc1ccc2c(c1)OCCO2	3	-26	36	0	55*	56*	58*	79*
Cc1ccc(Nc2nc3ccccc3s2)c(C)c1	3	-15	38	6	58*	37	x	46*
NC(=O)Cn1cc(/C=N/NC(=O)c2ccc(Cn3cc(Cl)cn3)o2)c(-c2ccccc2)n1	-9	4	3	x	4	10	x	x
C[C@@H]1C2CC(C/C2=N\NC(=O)c2ccncc2)C1(C)C (some centres not stated)	1	1	-18	0	-1	5	x	x
